40 compounds from PubChem BioAssay (Tox21) can be followed below.

Structures are written as SMILES. Records with an inconclusive call do not appear. Entries that show only a call come without a potency. Active and inactive are the calls of the source. The call rests on the fitted dose curve; in most records, active means well fitted activation curve with a large enough effect in the signal ratio in the repeat runs (not every such curve was filed as active); inconclusive means weak or mixed curves; inactive means flat fitted curve, though single readings scatter; the % refers to the signal ratio.
Potency means the concentration at half of the fitted maximal effect.

The test in a line: p53 small molecule agonists, cell-based qHTS assay (AID 1963582). The following applies: HCT-116 p53RE-bla reporter, beta-lactamase FRET ratio, 16 h; series mostly up to 66 µM. The source says: National Center for Advancing Translational Sciences [NCATS]
Division of Preclinical Innovation [DPI]
U.S. Environmental Protection Agency [EPA]
National Institutes of Environmental Health Sciences [NIEHS]
National Toxicology Program [NTP]
U.S. Food and Drug Administration [FDA]
p53, a tumor suppressor protein, is activated following cellular insult, including DNA damage and other cellular stresses. The activation of p53 regulates cell fate by inducing DNA repair, cell cycle arrest, apoptosis, or cellular senescence. The activation of p53, therefore, is a good indicator of DNA damage and other cellular stresses. […] The activation of the reporter gene under culture conditions can be detected by fluorescence intensity. This cell line was used to screen the Tox21 10K compound library in a 1536-well plate format and to identify agonists that activate the p53 signaling pathway.
Tox21 Assay Protocol Summary:
The p53RE-bla cells were dispensed at 4,000 cells/5 ul/well in 1536-well black wall/clear bottom plates using a Multidrop dispenser. After the assay plates were incubated at a 37 C/5% CO2 incubator for 5 hours, 23 nL of compounds dissolved in DMSO, positive controls or DMSO only was transferred to the assay plate by a pin tool. The plates were incubated at 37 C for 16 hours. After 1 uL of LiveBLAzerTM B/G FRET substrate was added using a Flying Reagent Dispenser, the plates were incubated at room temperature for 2 hours, and fluorescence intensity was measured by an Envision plate reader.
(In qHTS, concentration-response curves come from the screen itself.)
With `Nc1cc(Cl)cc(Cl)c1`, the Potency result is “inactive”.
The value for `COP(=S)(OC)Oc1ccc(SC)c(C)c1` was “inactive”; that for `O=C(O)C(Cl)(Cl)Br` was “inactive”; that for `O=c1[nH]c2ccccc2c(=O)o1` was “inactive”.
In the case of `Cc1cccc(N)c1` it was “inactive”.
Regarding `CS(=O)(=O)NC(=O)c1cc(Oc2ccc(C(F)(F)F)cc2Cl)ccc1[N+](=O)[O-]`, the Potency entry was “inactive”.
In the case of `Cc1ccc(O)c(C)c1` it was “inactive”; in that of `CCC(=O)O[C@@H]1C=C2CCC3C(CCC4(C)C3CC[C@@H]4OC(=O)CC)C2CC1` (stereo not given in full), “inactive”.
The value for `NC(=O)O` was “inactive”.
As to `NNC(=O)c1ccccc1`, the Potency result is “inactive”.
The value for `C=CCCl` was “inactive”; that for `COC(=O)NS(=O)(=O)c1ccc(N)cc1` was “inactive”.
In the case of `ClCC1CO1` (stereo not given) it was “inactive”.
As for `CC1(C)C(C=C(Cl)Cl)C1C(=O)OC(C#N)c1ccc(F)c(Oc2ccccc2)c1` (stereo not given), the Potency entry was “inactive”.
The value for `CC1(C)[C@H](C(=O)O[C@H](C#N)c2cccc(Oc3ccccc3)c2)[C@@H]1/C=C(\Cl)C(F)(F)F` was “inactive”.
In the case of `CCN(CC)C(=O)/C(Cl)=C(\C)OP(=O)(OC)OC` it was “inactive”.
Take `CCC1(CC)C(=O)C=CNC1=O`: the Potency result is “inactive”.
The value for `CC1=C2[C@H]3OC(=O)[C@@H](C)[C@@H]3CC[C@@]2(C)C=CC1=O` was “inactive”.
In the case of `C=CCN1C[C@H](C)N([C@H](c2ccc(C(=O)N(CC)CC)cc2)c2cccc(OC)c2)C[C@H]1C` it was “inactive”.
Consider `CC(C)c1ccc(NC(=O)N(C)C)cc1`, for which the Potency entry was “inactive”.
The value for `CCCCCCCCCCCCCl` was “inactive”; that for `N#Cc1ccc(O)cc1` was “inactive”.
In the case of `C=CCN(CC=C)C(=O)C(Cl)Cl` it was “inactive”.
The value for `CCCCCBr` was “inactive”.
As to `C=CCc1ccccc1O`, the Potency result was “inactive”.
In the case of `CCCCCCCCCCCCBr` it was “inactive”; in that of `CC(c1ccc(O)cc1)c1ccc(O)cc1`, 38.2 µM (active).
Turning to `FC(F)(F)c1ccc(Cl)cc1`, the Potency result is “inactive”.
The value for `CSc1nc(NC(C)C)nc(NC(C)C)n1` was “inactive”.
In the case of `CCCCCCCCCc1ccc(O)cc1` it was “inactive”; in that of `C1CCC(NC2CCCCC2)CC1`, “inactive”; in that of `CC(=O)C(Cl)Cl`, “inactive”.
On to `CCCBr`, for which the Potency result is “inactive”.
In the case of `c1ccc(-c2cccc(-c3ccccc3)c2)cc1` it was “inactive”; in that of `Cc1ccccc1O`, “inactive”; in that of `CC(C)(C)OOC(=O)c1ccccc1`, “inactive”.
In the case of `O=C(Cc1ccccc1)c1ccccc1` it was “inactive”; in that of `CC(C)(O)C(Cl)(Cl)Cl`, “inactive”; in that of `CCCCCCCCOC(=O)c1ccccc1C(=O)OCCCCCCCC`, “inactive”.
Regarding `c1ccc(N2CCNCC2)cc1`, the Potency entry is “inactive”.
